Measured values reported in PubChem BioAssay.
Calls of active or inactive are those of the source.

How the values were obtained:
[1] = tested on: PRMT1 (protein arginine N-methyltransferase 1); assay: small molecules binding arginine methyltransferase PRMT1 – biochemical, small-molecule microarray, 635 nm fluorescence, primary screen (AID 1088); details: higher = more signal;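 also: binding of Prmt1 protein to compounds spotted on small-molecule microarray slides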
[2] = growth effects on S. cerevisiae YJM789 – YJM789 clinical isolate, OD600, 24 h, basal, primary screen (AID 1089); details: higher = more signal, called active from +8 up or from −8 down;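 also: growth of clinical yeast isolate S. cerevisiae YJM 789 seeded 1000 cells per well; test concentration not given here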
[3] = S. pombe growth modifiers, basal conditions – strain 972, OD600, 24 h, no modulator, primary screen (AID 1090);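 also: basal condition with compound alone and no growth modifier present; test concentration not given here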; details: S. pombe 972 growth, higher = more signal, called active from +8 up or from −8 down
[4] = budding yeast growth modifiers under rapamycin – strain BY4716, OD600, 96 h, primary screen (AID 1091); also: test concentration not given here; details: S. cerevisiae BY4716 + rapamycin, higher = more signal, called active from +8 up or from −8 down
[5] = molecular target: Torsin-1A-interacting protein 2 (Homo sapiens) (UniProt Q8NFQ8); assay: small molecules binding lysate-expressed LULL1 – cell lysate, human LULL1 lysate, 635/667 nm fluorescence, primary screen (AID 1092); details: small-molecule microarray, hLULL1 lysate binding, 635 nm fluorescence; higher = more signal;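 also: probe is lysate of COS7 cells overexpressing human LULL1; score merges per-feature 667 nm fluorescence with signal-to-noise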
Chain of Torsin-1A-interacting protein 2 (Homo sapiens) (Q8NFQ8 whole entry, looked up): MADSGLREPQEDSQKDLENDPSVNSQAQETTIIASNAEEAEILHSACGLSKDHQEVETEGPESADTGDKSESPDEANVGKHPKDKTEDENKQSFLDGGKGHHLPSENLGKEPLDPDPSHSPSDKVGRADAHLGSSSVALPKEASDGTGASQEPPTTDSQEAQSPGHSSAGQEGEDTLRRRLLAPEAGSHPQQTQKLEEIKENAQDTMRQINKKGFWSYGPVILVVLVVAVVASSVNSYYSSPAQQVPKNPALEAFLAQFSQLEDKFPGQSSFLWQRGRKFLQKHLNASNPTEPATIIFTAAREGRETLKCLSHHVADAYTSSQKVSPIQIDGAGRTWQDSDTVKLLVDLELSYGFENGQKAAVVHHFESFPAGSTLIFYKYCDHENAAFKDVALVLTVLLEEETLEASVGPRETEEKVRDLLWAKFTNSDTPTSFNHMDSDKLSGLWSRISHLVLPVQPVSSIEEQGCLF

[6] = optical density change of DRC41 E. coli – strain DRC41, OD650, 24 h, E. coli filamentation project, primary screen (AID 1093);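 also: MC1000 strain lacking acrAB efflux and sulA so SOS filamentation is blocked; test concentration not given here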; details: E. coli DRC41 growth, higher = more signal, called active from +8 up or from −8 down
[7] = probe aLefty2 binding to arrayed compounds – biochemical, biotinylated probe, 635/667 nm fluorescence, primary screen (AID 1094); details: small-molecule microarray, higher = more signal;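 also: score merges spot fluorescence near 667 nm with spot signal-to-noise ratio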
[8] = tested on: Noggin (protein binding on small-molecule microarray); assay: small molecules binding Noggin protein – biochemical, 635/667 nm fluorescence, primary screen (AID 1095); details: 635 nm fluorescence, higher = more signal;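 also: score merges 667 nm feature fluorescence with signal to noise over triplicate slides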
[9] = molecular target: Neurogenic locus notch homolog protein 3 (Homo sapiens) (UniProt Q9UM47); assay: small molecules binding NOTCH3 protein – biochemical, 635/667 nm fluorescence, primary screen (AID 1096); details: small-molecule microarray, 635 nm fluorescence, higher = more signal
Chain of Neurogenic locus notch homolog protein 3 (Homo sapiens) (Q9UM47 whole entry, looked up): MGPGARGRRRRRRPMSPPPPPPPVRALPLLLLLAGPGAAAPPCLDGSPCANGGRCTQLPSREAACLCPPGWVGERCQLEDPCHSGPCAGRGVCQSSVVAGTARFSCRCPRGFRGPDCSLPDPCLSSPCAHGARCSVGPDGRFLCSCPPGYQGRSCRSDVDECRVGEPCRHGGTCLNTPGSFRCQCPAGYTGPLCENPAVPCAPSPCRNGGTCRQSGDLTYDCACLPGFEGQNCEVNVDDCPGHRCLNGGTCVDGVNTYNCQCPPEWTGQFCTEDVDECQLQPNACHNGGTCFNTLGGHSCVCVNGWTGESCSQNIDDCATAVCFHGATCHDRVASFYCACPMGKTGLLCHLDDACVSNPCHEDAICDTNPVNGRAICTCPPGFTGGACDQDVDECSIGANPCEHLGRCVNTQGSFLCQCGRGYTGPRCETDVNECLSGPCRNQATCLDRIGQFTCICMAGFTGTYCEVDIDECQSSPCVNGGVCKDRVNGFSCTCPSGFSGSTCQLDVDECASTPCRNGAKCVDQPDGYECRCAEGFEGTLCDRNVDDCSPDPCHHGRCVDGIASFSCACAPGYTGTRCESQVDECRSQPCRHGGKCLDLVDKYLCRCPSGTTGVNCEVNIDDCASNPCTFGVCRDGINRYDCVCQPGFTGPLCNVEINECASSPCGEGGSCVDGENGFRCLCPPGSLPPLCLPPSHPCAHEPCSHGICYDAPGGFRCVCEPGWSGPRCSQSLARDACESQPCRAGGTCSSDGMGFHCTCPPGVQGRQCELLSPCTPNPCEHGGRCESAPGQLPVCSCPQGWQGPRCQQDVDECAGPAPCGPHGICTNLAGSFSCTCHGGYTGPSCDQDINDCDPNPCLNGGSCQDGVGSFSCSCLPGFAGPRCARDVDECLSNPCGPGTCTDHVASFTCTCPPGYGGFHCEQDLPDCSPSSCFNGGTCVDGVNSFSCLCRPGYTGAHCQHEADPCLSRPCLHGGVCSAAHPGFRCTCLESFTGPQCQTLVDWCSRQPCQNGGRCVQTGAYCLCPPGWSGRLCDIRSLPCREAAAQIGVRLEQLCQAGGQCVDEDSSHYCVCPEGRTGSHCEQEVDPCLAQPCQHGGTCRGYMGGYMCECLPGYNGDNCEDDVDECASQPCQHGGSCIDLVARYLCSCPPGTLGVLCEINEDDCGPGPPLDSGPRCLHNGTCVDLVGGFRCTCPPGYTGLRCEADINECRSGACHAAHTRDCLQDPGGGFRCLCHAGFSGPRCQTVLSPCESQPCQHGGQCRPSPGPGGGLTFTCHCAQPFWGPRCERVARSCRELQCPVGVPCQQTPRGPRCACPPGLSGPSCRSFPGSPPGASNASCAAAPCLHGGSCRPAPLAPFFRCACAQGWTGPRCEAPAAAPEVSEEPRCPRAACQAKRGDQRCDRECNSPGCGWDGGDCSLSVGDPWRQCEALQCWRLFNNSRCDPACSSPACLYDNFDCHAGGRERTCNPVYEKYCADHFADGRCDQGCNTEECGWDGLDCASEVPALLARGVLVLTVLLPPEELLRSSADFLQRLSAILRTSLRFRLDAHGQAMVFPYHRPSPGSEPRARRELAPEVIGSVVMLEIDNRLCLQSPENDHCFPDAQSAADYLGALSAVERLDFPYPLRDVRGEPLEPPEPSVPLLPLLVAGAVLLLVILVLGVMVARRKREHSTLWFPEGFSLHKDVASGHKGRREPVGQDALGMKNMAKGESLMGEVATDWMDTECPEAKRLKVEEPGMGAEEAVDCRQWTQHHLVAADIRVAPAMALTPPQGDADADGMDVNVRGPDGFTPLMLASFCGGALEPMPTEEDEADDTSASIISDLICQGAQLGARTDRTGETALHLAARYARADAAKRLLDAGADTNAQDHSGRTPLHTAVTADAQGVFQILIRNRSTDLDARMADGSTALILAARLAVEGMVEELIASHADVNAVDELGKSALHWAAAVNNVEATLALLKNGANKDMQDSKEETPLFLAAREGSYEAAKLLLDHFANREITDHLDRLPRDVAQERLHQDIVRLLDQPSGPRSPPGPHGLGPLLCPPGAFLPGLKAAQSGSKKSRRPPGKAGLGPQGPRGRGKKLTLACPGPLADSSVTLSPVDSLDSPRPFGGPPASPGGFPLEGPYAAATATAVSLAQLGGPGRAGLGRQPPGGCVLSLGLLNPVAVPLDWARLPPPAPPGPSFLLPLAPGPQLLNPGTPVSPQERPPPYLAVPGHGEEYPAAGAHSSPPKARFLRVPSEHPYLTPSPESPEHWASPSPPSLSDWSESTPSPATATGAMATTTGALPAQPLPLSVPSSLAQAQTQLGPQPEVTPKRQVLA

[10] = probe aEGFR binding to arrayed compounds – biochemical, biotinylated probe, 635/667 nm fluorescence, primary screen (AID 1097); details: small-molecule microarray, higher = more signal;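 also: probe is a biotinylated anti-EGFR antibody binding compounds printed on slides; score combines fluorescence near 667 nm and signal to noise of each spot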
[11] = tested on: Plasmodium falciparum Sir2 (PF13_0152, Sir2A); assay: Plasmodium falciparum Sir2A binding compounds – biochemical, small-molecule microarray, 635 nm fluorescence, primary screen (AID 1098); details: fluorescence 635 nm, higher = more signal;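 also: score merges spot fluorescence intensity with its signal-to-noise ratio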
[12] = probe aDKK1 binding to arrayed compounds – biochemical, biotinylated probe, 635/667 nm fluorescence, primary screen (AID 1099); details: small-molecule microarray, higher = more signal;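 also: score merges 667nm spot fluorescence with signal to noise across triplicate slides; reference of the scale not given here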
[13] = probe aCHRDL2 binding to arrayed compounds – biochemical, biotinylated probe, 635/667 nm fluorescence, primary screen (AID 1100); details: small-molecule microarray, higher = more signal
[14] = change in splice reporter luminescence, either direction, cell-based, HEK293, spliceosome inhibition project, primary screen (AID 1101); details: HEK293 splicing luciferase reporter, 24 h, higher = more signal, called active from +8 up or from −8 down;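 also: HEK293 cells carrying a splicing-competent luciferase reporter gene; test concentration not given here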
[15] = molecular target: Fibroblast growth factor 10 (Homo sapiens) (UniProt O15520); assay: compounds binding fibroblast growth factor 10 – biochemical, small-molecule microarray, 635 nm fluorescence, primary screen (AID 1102); details: FGF10 binding, fluorescence 635 nm, higher = more signal
Chain of Fibroblast growth factor 10 (Homo sapiens) (O15520 whole entry, looked up): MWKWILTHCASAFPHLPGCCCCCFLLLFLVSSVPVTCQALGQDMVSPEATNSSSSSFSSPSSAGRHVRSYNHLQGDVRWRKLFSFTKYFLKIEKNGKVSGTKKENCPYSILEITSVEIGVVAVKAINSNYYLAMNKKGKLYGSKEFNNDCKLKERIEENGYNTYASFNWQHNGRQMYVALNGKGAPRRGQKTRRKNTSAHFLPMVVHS

[16] = tested on: glycogen synthase kinase-3 (GSK3A per assay name; protocol says GSK3B); assay: compounds binding glycogen synthase kinase-3 – biochemical, small-molecule microarray, 635 nm fluorescence, GSK3A, primary screen (AID 1103); details: fluorescence 635 nm, higher = more signal; also: the record names both GSK3A and GSK3B
[17] = molecular target: Epidermal growth factor receptor (Homo sapiens) (UniProt P00533); assay: compounds binding epidermal growth factor receptor – biochemical, small-molecule microarray, 635 nm fluorescence, primary screen (AID 1104); details: EGFR binding, higher = more signal;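 also: score merges 667 nm emission intensity with spot signal to noise over triplicate slides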
Chain of Epidermal growth factor receptor (Homo sapiens) (P00533 whole entry, looked up): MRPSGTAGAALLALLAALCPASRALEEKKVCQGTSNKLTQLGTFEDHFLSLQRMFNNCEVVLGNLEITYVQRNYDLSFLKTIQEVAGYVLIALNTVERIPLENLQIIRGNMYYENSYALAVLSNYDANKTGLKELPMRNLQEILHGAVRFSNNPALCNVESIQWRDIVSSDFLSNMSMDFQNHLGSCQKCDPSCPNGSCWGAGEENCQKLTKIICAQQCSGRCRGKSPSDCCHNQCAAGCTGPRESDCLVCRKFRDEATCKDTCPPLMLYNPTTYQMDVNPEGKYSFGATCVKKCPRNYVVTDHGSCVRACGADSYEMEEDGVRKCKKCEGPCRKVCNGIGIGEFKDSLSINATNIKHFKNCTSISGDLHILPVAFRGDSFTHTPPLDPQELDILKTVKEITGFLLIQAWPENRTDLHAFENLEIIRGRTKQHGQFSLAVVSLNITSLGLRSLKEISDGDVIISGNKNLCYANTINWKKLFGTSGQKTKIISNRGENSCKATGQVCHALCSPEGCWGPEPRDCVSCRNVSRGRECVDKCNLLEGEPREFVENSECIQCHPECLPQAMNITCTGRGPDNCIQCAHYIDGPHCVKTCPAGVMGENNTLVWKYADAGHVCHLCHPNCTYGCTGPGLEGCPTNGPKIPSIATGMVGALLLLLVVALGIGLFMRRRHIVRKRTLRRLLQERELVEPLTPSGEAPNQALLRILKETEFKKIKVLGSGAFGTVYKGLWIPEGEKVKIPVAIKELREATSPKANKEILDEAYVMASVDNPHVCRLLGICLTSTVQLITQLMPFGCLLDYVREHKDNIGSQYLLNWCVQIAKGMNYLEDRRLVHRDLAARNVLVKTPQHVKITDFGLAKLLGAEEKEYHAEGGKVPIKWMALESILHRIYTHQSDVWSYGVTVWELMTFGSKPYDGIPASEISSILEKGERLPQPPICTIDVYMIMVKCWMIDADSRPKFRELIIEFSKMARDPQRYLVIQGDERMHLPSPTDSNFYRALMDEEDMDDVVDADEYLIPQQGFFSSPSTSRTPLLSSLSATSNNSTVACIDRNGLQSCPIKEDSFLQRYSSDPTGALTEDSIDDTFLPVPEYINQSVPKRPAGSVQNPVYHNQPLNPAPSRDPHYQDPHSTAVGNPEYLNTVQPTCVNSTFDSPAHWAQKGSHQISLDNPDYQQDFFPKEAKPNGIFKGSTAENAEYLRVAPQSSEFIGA

[18] = molecular target: Follistatin-related protein 3 (Homo sapiens) (UniProt O95633); assay: compounds binding follistatin-related protein 3 – biochemical, small-molecule microarray, 635 nm fluorescence, primary screen (AID 1105); details: FSTL3 binding, higher = more signal;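 also: score merges emission near 667 nm and signal to noise per printed spot across three slides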
Chain of Follistatin-related protein 3 (Homo sapiens) (O95633 whole entry, looked up): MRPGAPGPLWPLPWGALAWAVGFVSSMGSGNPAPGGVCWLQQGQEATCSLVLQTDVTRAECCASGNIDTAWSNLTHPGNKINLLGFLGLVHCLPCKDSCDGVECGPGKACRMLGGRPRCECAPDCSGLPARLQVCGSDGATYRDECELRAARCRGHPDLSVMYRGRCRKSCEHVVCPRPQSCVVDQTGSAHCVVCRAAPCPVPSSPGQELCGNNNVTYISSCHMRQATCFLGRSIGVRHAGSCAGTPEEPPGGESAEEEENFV

[19] = molecular target: Dickkopf-related protein 1 (Homo sapiens) (UniProt O94907); assay: small molecules binding DKK1 protein – biochemical, small-molecule microarray, 635 nm fluorescence scan, primary screen (AID 1106); details: higher = more signal;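 also: score merges emission near 667 nm with signal to noise over three replicate slides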
Chain of Dickkopf-related protein 1 (Homo sapiens) (O94907 whole entry, looked up): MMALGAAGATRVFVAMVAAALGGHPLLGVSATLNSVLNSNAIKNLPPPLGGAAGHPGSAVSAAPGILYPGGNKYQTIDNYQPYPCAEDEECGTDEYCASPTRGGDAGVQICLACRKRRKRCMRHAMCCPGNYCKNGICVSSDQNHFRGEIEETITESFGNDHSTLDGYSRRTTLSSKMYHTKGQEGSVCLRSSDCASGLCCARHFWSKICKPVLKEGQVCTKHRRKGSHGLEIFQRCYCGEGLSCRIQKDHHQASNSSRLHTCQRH

[20] = tested on: Inhibin beta A chain (activin A); assay: small molecules binding activin A – biochemical, small-molecule microarray, 635 nm fluorescence scan, primary screen (AID 1107); details: INHBA, higher = more signal;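 also: mouse activin A protein probed at 4.33 µg/mL on printed slides; score merges bound-protein fluorescence near 667 nm with spot signal-to-noise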

SMILES | composite z-score [1] | z-score [2] | z-score [3] | z-score [4] | composite z-score [5] | z-score [6] | composite z-score [7] | composite z-score [8] | composite z-score [9] | composite z-score [10] | composite z-score [11] | composite z-score [12] | composite z-score [13] | z-score [14] | composite z-score [15] | composite z-score [16] | composite z-score [17] | composite z-score [18] | composite z-score [19] | composite z-score [20]
O=C(N1CCOCC1)[C@@]1(CCS(=O)(=O)c2ccccc2)N=C(c2ccc(OCCCO)cc2)O[C@H]1c1ccccc1 | 1.44 | 0.487 (inactive) | 0.395 (inactive) | -0.0156 (inactive) | 3.56 | 0.746 (inactive) | 0.352 | 0.136 | 1.15 | 0.156 | 1.64 | 1.42 | 1.33 | 2.21 (inactive) | 0.646 | 1.22 | -0.412 | 0.424 | -0.383 | 0.382
CCCCC(=C=CC[C@H](O)c1ccc(OCCO)cc1)C[C@H](O)c1cc(Cl)cc(Cl)c1O | 1.18 | 0.294 (inactive) | -3.5 (inactive) | -0.15 (inactive) | 1.54 | 0.0374 (inactive) | -0.192 | 0.563 | 0.62 | -0.183 | 1.06 | -0.0865 | 0.218 | -0.321 (inactive) | 1.35 | 0.11 | -0.0609 | 0.17 | 0.193 | 0.813
C=C(C(=O)CC[C@H](OC(=O)c1ccccc1-c1ccccc1C(=O)O)c1ccccc1OCCO)C(C)C | 1.41 | 0.574 (inactive) | -0.788 (inactive) | -0.927 (inactive) | 1.46 | 0.968 (inactive) | -0.199 | 0.695 | 0.257 | -0.194 | 1.01 | -0.175 | -0.459 | -0.456 (inactive) | 0.238 | 0.304 | -0.388 | 0.176 | 0.273 | 1.16
COc1ccc([Si](C)(C)[C@H]2[C@H](CCO)O[C@@]3(C(=O)N(Cc4ccccc4)c4ccc(N5C(=O)c6ccccc6Oc6ccccc65)cc43)[C@@H]2C)cc1 | 1.12 | -0.234 (inactive) | 0.723 (inactive) | 4.27 (inactive) | 1.94 | 1.25 (inactive) | -0.114 | -0.355 | 0.427 | -0.174 | 0.365 | -0.167 | -0.123 | -0.916 (inactive) | 0.0351 | -0.512 | -0.124 | -0.734 | 0.0449 | 0.201
COCCOC(=O)N1C(=O)[C@@]2(c3cc(C#CC4=CCCCC4)ccc31)[C@H](C(=O)N1CCCCCCC1)[C@H]1C(=O)O[C@H](c3ccccc3)[C@H](c3ccccc3)N1[C@@H]2c1ccc(OCCO)cc1 | 1.22 | 0.175 (inactive) | -0.534 (inactive) | 1.62 (inactive) | 0.973 | -0.909 (inactive) | 0.726 | 1.52 | 1.06 | 0.265 | 1.23 | 0.977 | 0.734 | -0.611 (inactive) | 1.03 | 1.17 | 0.825 | 1.23 | 0.835 | 1.43
CN(C)C(=O)[C@@]1(Cc2ccccc2N=[N+]=[N-])N=C(c2ccc(OCCCO)cc2)O[C@H]1c1ccccc1 | 1.57 | 0.687 (inactive) | -4.17 (inactive) | 1.23 (inactive) | 3.38 | 0.1 (inactive) | 0.58 | -0.125 | 1.12 | 0.35 | 1.36 | 0.605 | 1.35 | 0.22 (inactive) | 0.607 | 1.22 | -0.103 | 0.465 | -0.217 | 0.787
Cc1cccc([C@H]2C[C@H]3C(Br)=C[C@@H]2C(=O)[C@]32CO2)c1 | -0.373 | -0.749 (inactive) | -20.5 (active) | -1.2 (inactive) | -0.831 | 0.779 (inactive) | -0.0416 | -0.329 | -0.867 | -0.626 | -0.256 | -0.423 | -0.0607 | -0.517 (inactive) | -0.711 | -0.869 | -0.0431 | -0.412 | 0.404 | 1.37
CC(C)C[C@@H]1NC(=O)[C@@]23C(=O)N[C@@H](Cc4ccccc4)C2[C@H](C)[C@@]2(C)O[C@H]2C3/C=C/C/C=C\CNC(=O)[C@@H](C)NC1=O (stereo not given in full) | 0.5 | -0.939 (inactive) | -1.17 (inactive) | -1.35 (inactive) | -0.408 | 0.624 (inactive) | -0.178 | 0.33 | 0.195 | -0.131 | 1.72 | -0.416 | -0.601 | -1.34 (inactive) | -0.052 | -0.608 | 0.401 | 0.331 | 0.431 | 1.27
COC(=O)[C@@]1(Cc2ccc(OC)cc2)[C@H]2c3cc(C(=O)N4CCCC4)n(Cc4ccc(OC(F)(F)F)cc4)c3C[C@H]2CN1C(=O)c1ccccc1 | -1.02 | 0.59 (inactive) | 1.74 (inactive) | 3.21 (inactive) | 0.0202 | -0.376 (inactive) | 0.412 | -0.442 | 0.75 | 0.343 | 0.858 | 1.15 | 1.1 | -0.886 (inactive) | 0.717 | -0.5 | -0.0407 | 0.598 | -0.414 | 0.891
